Screening data deposited in PubChem BioAssay by National Center for Advancing Translational Sciences (NCATS).
aSyn yeast inh = qHTS of alpha-syn Inhibitors. Yeast expressing alpha-synuclein, growth rescue, BacTiter-Glo, 24 h. Potency, µM (series often up to 46.1 µM), inactives show at the top dose growth rescue (activation), hits mostly activators. 0.14% of 370,000 active. AID 652106, 2013; also: potency is read from the fitted curve at half-maximal effect; % of control where 0% means no effect; nearly all actives have a fitted effect of over 65% in size
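Screening used galactose-induced yeast with toxic alpha-synuclein levels, exposed to compound for 24 hr at 30 deg C. Cell growth, read with BacTiter-Glo luminescence, gave the measured signal.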
MmCpn inh = Inhibitors of TCP-1 ring complex (TRiC) of Methanococcus maripaludis (MmCpn): qHTS; purified Mm-Cpn ATPase, ADP Transcreener TR-FRET; 0.031% of 330,000 active; Potency, µM (top dose mostly 76.9 µM), for inactives: at the top dose activity, negative = inhibition, most hits filed as inhibitors; AID 504842, 2011; also: potency is read from the fitted curve at half-maximal effect; % is scaled to controls: 0 for no effect and ±100 for the full control effect; nearly all actives have a fitted effect of over 80% in size
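TR-FRET (320 nm excitation; 590 and 665 nm emission) reports ADP made from 10 uM ATP by 25 nM enzyme; compounds were preincubated 10 min, reaction run 30 min, both at 37°C.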
TDP43 rescue = qHTS of TDP-43 Inhibitors; TDP-43 expressing yeast growth rescue, BacTiter-Glo, 24 h; 1.8% of 410,000 active; Potency, µM (highest dose often 46.1 µM), without a hit: at the top dose growth rescue (activation), most hits filed as activators; also: potency is read from the fitted curve at half-maximal effect; % of control where 0% means no effect; nearly all actives have a fitted effect of over 50% in size
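Yeast expressing TDP-43 (pregrown in raffinose, seeded at OD600=0.02 in galactose medium) exposed to compounds 24 hr at 30 deg C. Growth read by BacTiter-Glo luminescence; rescue of toxicity appears as increased signal.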
Abeta rescue = qHTS for compounds that reverse cellular toxicity of Amyloid beta (A-beta) peptide in yeast: Primary Screen. Potency, µM (series often up to 46.1 µM), actives largely listed as activators. 0.063% of 410,000 active. yeast expressing A-beta42, growth rescue, OD600, 48 h; response scale: 0% DMSO, 100% iron-clioquinol control; also: potency is read from the fitted curve at half-maximal effect; nearly all actives have a fitted effect of over 55% in size
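Yeast A-beta toxicity model in growth medium with pinned compounds, 48 h at 30 C; growth read as absorbance at 600 nm. Normalized to FeCl3/clioquinol equimolar mix (positive) and DMSO (negative).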
CCT chaperon mod = High-Throughput Screening for Modulators of Cytosolic Chaperonin Activity; purified chaperonin ATPase assay, HTRF ADP detection, 30 min; activity change, % (no concentration beside the values), hits read low; 0.3% of 360,000 active; in the data active = activity change below about -30%; also: % is scaled to controls: 0 for no effect and ±100 for the full control effect
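We incubate TRiC, 40 or 20 nM final, with library compounds at 76 uM and 10 uM ATP for 30 min at 37 °C. ADP formed is detected with Transcreener HTRF reagents after 30 min at room temperature.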
FUS yeast rescue = qHTS for Suppressors of FUS Proteinopathy: Primary screen using FUS-linked yeast assay; S. cerevisiae FUS-expressing, growth rescue, OD600, 24 h; Potency, µM (series often up to 76.6 µM), most hits filed as activators; 0.24% of 390,000 active;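 also: potency is read from the fitted curve at half-maximal effect; plate controls were DMSO vehicle for no effect and reference control for full effect; nearly all actives have a fitted effect of over 55% in size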
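Yeast FUS proteinopathy model; galactose-induced FUS (2%), starting OD 0.005. Cpds in dilution series, 24hr, 30C, 99% humidity. Abs 600 nm growth. Pos ctrl CP55940 (top 92uM final); neg ctrl DMSO.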
Active calls of the source: *; i = inactive; ? = inconclusive; / = not tested or not shown. Most compounds without a hit are left out; they make up all but 2.3% or so of the library. Unless noted, calls follow the shape of the dose curve; as a rule, active = well fitted curve in the direction sought with a large enough effect; inconclusive = small, poorly fitted or top-dose-only effect, or another doubt; inactive = no such curve, though single readings can be large; an effect the other way counts as inactive or inconclusive.

SMILES	aSyn yeast inh	MmCpn inh	TDP43 rescue	Abeta rescue	CCT chaperon mod	FUS yeast rescue
Fc1cccc(C[n+]2csc3ccccc32)c1	-18%	0%	3.5µM*	i	0	/
COc1cc(C(O)c2nc(-c3ccccc3)cs2)ccc1F (configuration not stated)	?	/	0%	i	0	i
Cc1cc(C)c(NC(=O)/C=C\C(=O)O)c(Cl)c1	2%	1%	13µM*	i	-5	i
CCOC(=O)[C@]12CCCC=C1N(CCCOC)C(=O)[C@@H]2CC(=O)NCc1cccc2ccccc12	/	/	/	/	/	i
CCOC(=O)N1CCN(C(=O)c2ccc3oc(CCCc4ccccc4)nc3c2)CC1	6%	0%	16µM*	i	-1	i
Cc1cc(-c2ccc(C)c(S(=O)(=O)NCc3cccc(Br)c3)c2)on1	2%	-2%	35µM*	i	-1	?
CCC(=O)Nc1nc(-c2ccccc2)ns1	/	-10%	8.9µM*	i	3	i
CCC(=O)Nc1c(C(=O)N2CCN(c3ccccn3)CC2)cnn1-c1ccc(Cl)cc1	4%	1%	-6%	i	-57*	/
Cc1ccccc1N(C)C(=O)Cn1nnc(-c2ccccc2F)n1	/	/	/	/	/	i
COc1ccccc1N1CCN(C(=O)C2CC2)CC1	-1%	/	4%	i	-2	i
CC(NC(=O)c1ccc2c(c1)CCN2S(=O)(=O)c1ccccc1)c1ccccc1 (configuration not stated)	/	/	19%	i	/	?
Cc1ccc(-c2cc(-c3nnc(SCC(=O)Nc4ccccc4-c4ccccc4)n3N)[nH]n2)cc1	/	/	/	/	/	18µM*
CCc1cc(C(=O)Nc2ccc(C)cc2Br)cs1	-1%	2%	13µM*	i	-1	i
O=C(CSc1ncc(-c2ccccc2)[nH]1)Nc1ccccc1	-5%	1%	0%	i	-6	i
CCOC(=O)c1c(-c2ccc(-c3ccccc3)cc2)csc1NC(=O)CCN1CCOCC1	-28%	1%	14µM*	i	0	?
O=C(Cc1ccccc1Cl)NCCN1C(=O)C2C3C=CC(C3)C2C1=O (configuration not stated)	/	/	/	/	/	i
Cc1cc(Nc2ccc(Cl)cc2)n(-c2cccc(Cl)c2)n1	9%	-3%	22µM*	i	1	i
COc1ccccc1NC(=O)COC(=O)c1c(C)nn(-c2ccccc2)c1C	-2%	1%	18µM*	i	-13	i
CCOc1ccc(-c2ccc(NS(=O)(=O)c3cc(C)c(C)cc3C)cc2)nn1	/	/	1%	i	/	i
Ic1ccc(/C=C2\C=Cc3ccccc32)cc1	-6%	/	/	/	/	/
CCCN1C(=O)c2ccccc2NC1c1ccc(OC)cc1OC (configuration not stated)	7%	-1%	-12%	i	2	i
COc1ccc(C2Nc3ccccc3C(=O)N2Cc2ccccc2)cc1COc1ccccc1F (configuration not stated)	-2%	/	/	/	/	/
Cc1ccc(C(=O)O/N=C(\N)c2ccccn2)cc1	-49%	-3%	?	i	0	i
COc1ccccc1C#CC1=CC(=O)C[C@H](c2ccc(F)cc2)C1	3%	/	2%	i	0	i
O=S(=O)(Nc1ccc2oc3c(c2c1)CCCC3)c1cc(Cl)ccc1Cl	/	/	35µM*	?	/	i
SMILES	aSyn yeast inh	MmCpn inh	TDP43 rescue	Abeta rescue	CCT chaperon mod	FUS yeast rescue
CS(=O)(=O)/C(C#N)=C/c1c(-c2ccccc2)nc2n1CCS2	-3%	0%	-8%	i	1	i
O=S(=O)(NCc1ccc2c(c1)OCO2)c1ccc(Cl)s1	9%	1%	11µM*	i	-1	i
COc1cc2c(NC3CCN(C)CC3)nc(N3CCCN(C)CC3)nc2cc1OCc1ccccc1	-11%	/	/	/	/	/
Cc1cc(Cl)ccc1OCC(=O)Nc1ccccc1N1CCOCC1	2%	-2%	13µM*	i	-1	i
Cc1ccc(NC(=O)CN2C(=O)COc3ccc(S(=O)(=O)N4CCCCCC4)cc32)cc1C	/	/	?	i	/	i
Cc1ccc(/C=C/C(=O)O)cc1S(=O)(=O)N1CCc2ccccc21	10%	0%	7.9µM*	i	-1	i
Cn1c(O)c(N=NC(=O)c2ccccc2O)c2ccccc21	4%	-1%	16µM*	i	-4	i
COc1ccccc1C(=O)OCc1cc(=O)n2ccsc2n1	12%	0%	16µM*	i	3	i
Cc1ccc(C2CCN(C(=O)c3cnn(-c4ccc(C)c(C)c4)c3C3CCN(C(=O)OC(C)(C)C)CC3)C2)cc1 (configuration not stated)	/	/	-1%	i	/	i
COc1cccc(OCc2cc(C3Nc4ccccc4C(=O)N3c3ccccc3)ccc2OC)c1 (configuration not stated)	17%	/	/	/	/	/
O=C(c1ccc(COc2c(F)c(F)c(F)c(F)c2F)o1)N1CCOCC1	1%	0%	29%	i	0	i
COc1cccc(/C=C/c2ccc3ccccc3[n+]2C)c1OC	-25%	/	/	/	/	/
CC(=O)c1ccc(N2CCN(C(=O)Nc3ccc(Cl)cc3)CC2)cc1	5%	-9%	14%	i	1	i
CN1C(C(=O)N2CCc3ccccc3C2)=CC(c2ccc(F)cc2)=NS1(=O)=O	1%	1%	13µM*	i	0	i
COc1ccc(C(C)=O)cc1COC(=O)c1ccc(OCc2c(C)noc2C)cc1	4%	3%	12%	i	-2	i
COc1ccc(CCn2c(=S)[nH]c(=O)c3c(C)cc(C)nc32)cc1OC	-5%	/	/	/	/	/
Cc1cccc(N(C)C(=O)CN(C)S(=O)(=O)c2ccc3[nH]c4c(c3c2)CCCC4)c1	/	/	27%	i	/	32µM*
CCOc1ccc(/C=C2/Sc3ccc(C(=O)N4CCOCC4)cc3N(C)C2=O)cc1OC	15%	0%	15%	i	1	i
CSc1ccc(C(=S)N2CCCCCC2)cc1	-3%	-4%	11µM*	?	0	i
C[n+]1ccnc2ccccc21	-7%	/	/	/	/	/
CCC1=CC(c2ccccc2)n2ncnc2N1 (configuration not stated)	-10%	/	4%	i	0	i
